# An excerpt weighted towards active compounds, which were near 21% of everything screened.
# Pf growth 48h: P. falciparum growth inhibition at 48 hours (one generation). P. falciparum luciferase growth in erythrocytes, 48 h. Potency, µM (titrated, usually from 28.7 µM), for the others: top-dose activity change, negative = inhibition, hits mostly inhibitors. hit rate 5.9% among 310,000. AID 504832; note: potency is the fitted concentration of half-maximal effect; % is set by controls: 0 for no effect and ±100 for the full control effect
#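 Read-out is firefly luciferase luminescence from an integrated reporter in P. falciparum, so falling signal marks reduced parasite growth. Infected erythrocytes were at 2% hematocrit and 0.1% parasitemia (final) in Albumax-supplemented RPMI 1640.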
# Pf growth 96h: P. falciparum growth inhibition at 96 hours; Potency, µM (highest dose often 28.7 µM), inactives show at the highest dose activity change, negative = inhibition, most hits filed as inhibitors; hit rate 6.9% among 320,000; P. falciparum luciferase reporter growth, 96 h; AID 504834; note: potency is the fitted concentration of half-maximal effect; % is set by controls: 0 for no effect and ±100 for the full control effect
#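 P. falciparum expressing integrated firefly luciferase grown in erythrocytes (2% hematocrit, 0.05% parasitemia final) with compounds for 96 hours at 37 C, 5% CO2. Growth inhibition read as loss of luminescence after adding luciferase detection reagent.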
# FBPA Giardia inh: inhibitors of Giardia lamblia fructose-1,6-bisphosphate aldolase. A8B2U2. purified Giardia FBPA. Potency, µM (highest dose often 59.6 µM), for the others: top-dose activity, negative = inhibition, actives largely listed as inhibitors. hit rate 0.71% among 290,000; note: potency is the fitted concentration of half-maximal effect; % is set by controls: 0 for no effect and ±100 for the full control effect; nearly all actives have a fitted effect of over 55% in size
# Target sequence (A8B2U2 whole entry, looked up): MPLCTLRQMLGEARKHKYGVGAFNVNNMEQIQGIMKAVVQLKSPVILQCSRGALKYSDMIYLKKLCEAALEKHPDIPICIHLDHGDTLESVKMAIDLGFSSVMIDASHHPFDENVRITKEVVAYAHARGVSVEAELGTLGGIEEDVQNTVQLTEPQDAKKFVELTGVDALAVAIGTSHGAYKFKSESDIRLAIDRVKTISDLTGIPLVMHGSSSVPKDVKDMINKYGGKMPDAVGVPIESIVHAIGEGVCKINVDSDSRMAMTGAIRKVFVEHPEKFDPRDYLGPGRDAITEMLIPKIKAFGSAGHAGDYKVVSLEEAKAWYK
#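 40 nM FBPA preincubated 10 min at RT with compound (up to 57.5 uM final), then substrate plus GAPDH/TPI/NAD/arsenate coupling and diaphorase/resazurin added. Fluorescence read after 20 min at RT, 525/598 nm.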
# NS1 function inh: blocks influenza NS1 protein function; hit rate 0.4% among 270,000; Potency, µM (top dose mostly 46.1 µM), for inactives: at the top dose activity, positive = more growth; calls by dose curve; note: potency is the fitted concentration of half-maximal effect; actives are rising curves; nearly all actives have a fitted effect of over 50% in size
#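 S. cerevisiae expressing influenza A NS1, grown in glucose, washed, then diluted 1:100 into pH 6.0 -URA galactose medium with 23 nl compound. Growth recovery read as OD600; NS1-free strain serves as control.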
# Cycloheximide cs: counter-screen hit for Shiga toxin inhibitors, cycloheximide; cell reporter, cycloheximide protein synthesis inhibition counterscreen; max response, %; hit rate 12% among 300,000; AID 2314; in the data active = max response mostly above about 13%, no sharp cut-off; inactive = mostly below about 14%; note: read at 38.3 µM for the half of the compounds with a filed dose; 0% is about no effect
# Shiga inhibitor: Shiga toxin inhibition; Vero cells, Shiga toxin protein synthesis inhibition reporter; inhibition, % at 38.7 µM; hit rate 9.2% among 290,000; AID 2315; in the data active = inhibition mostly above about 28%, no sharp cut-off; inactive = mostly below about 43%; note: 0% is about no effect
# The depositor's hits bear a star; i = inactive; ? = inconclusive; nt = no result given; [ ] = dose if it differs, or a comment. Unless noted, calls come from the whole dose curve; as a rule, active = well fitted curve in the direction sought with a large enough effect; inconclusive = small, poorly fitted or top-dose-only effect, or another doubt; inactive = no such curve, though single readings can be large; an effect the other way counts as inactive or inconclusive.
SMILES,Pf growth 48h,Pf growth 96h,FBPA Giardia inh,NS1 function inh,Cycloheximide cs,Shiga inhibitor
Cc1ccccc1NC(=S)N=Nc1c(O)n(C)c2ccc(S(=O)(=O)N3CCOCC3)cc12,3.3µM*,8%,-7%,?,11,-6
C=CCN1CN(S(=O)(=O)c2cccc(Cl)c2)c2nc3ccccc3nc21,?,?,-18%,-17%,20*,16
C=CCn1c(C)cc(/C([O-])=C(/C(=S)Nc2ccc(OC(F)F)cc2)[n+]2ccc(N(C)C)cc2)c1C,?,3.7µM*,-12%,3%,12,22
CC(C)(C)NCC(O)COc1ccccc1C(C)(C)C (stereo not given),4.7µM*,?,-7%,0%,-5,-14
COc1ccc(C(=O)NCCCc2ccccc2)cc1OC,-4%,?,5%,-12%,14*,nt
O=C(COc1coc(CN2CCc3ccccc32)cc1=O)Nc1cccc(F)c1,?,-2%,nt,nt,nt,nt
COc1ccc2ccccc2c1C1CC(=O)N2CN(C)CSC2=C1C#N (stereo not given),0%,2%,?,?,-5,21
O=C(NCc1ccc2c(c1)OCO2)c1cccc(S(=O)(=O)N2CCCC2)c1,4%,-8%,nt,-3%,-1,21
O=C(Nc1ccc(F)cc1)c1cc(S(=O)(=O)N2CCCCC2)ccc1F,-1%,-11%,13%,4%,1,-3
Cc1nc(C)c(-c2csc(Nc3cccc(O)c3)n2)s1,33%,?,-17%,4%,45*,35*
CCOC(=O)c1c(C)oc2ccc(O)c(CN3CCCCC3)c12,12µM*,30%,-6%,-9%,-2,-1
COc1ccccc1OCCNC(=O)c1ccc2c(c1)CCC2,88%,64%,?,-22%,24*,65*
CCc1ccc(C(=O)O)cc1,-1%,-4%,2%,-3%,1,9
Cc1cc(=O)n2[nH]c(-c3ccc(F)cc3)cc2n1,42%,60%,7%,-8%,25*,51*
O=C(O)C1CCCN1C(=O)C1CCN(S(=O)(=O)c2cccc(C(F)(F)F)c2)CC1 (stereo not given),?,0%,nt,nt,nt,nt
O=C(NCCCN1CCC(Cc2ccccc2)CC1)C1CCN(S(=O)(=O)N2CCOCC2)CC1,-1%,nt,-6%,2%,-2,-1
Cc1cc2nccc(-c3cccnc3)n2n1,252%,33%,5%,nt,-5,-3
N#CCC(=O)N/N=C/c1ccc(OCc2ccccc2)cc1,81%,105%,2%,7%,7,13
Cc1ccc2nc(C)/c(=N\O)c(C)nc2c1,40%,86%,nt,-30%,23*,86*
O=C(CCCCn1c(=O)c2ccccc2n(Cc2ccc(Cl)cc2)c1=O)NCc1ccco1,12µM*,25%,6%,-14%,0,-3
Cc1cc(C)n(C(=O)CCC2COc3ccccc3O2)n1 (stereo not given),34%,?,1%,-7%,11*,35
OC(COc1ccc(CN2CCCCO2)cc1)CN1CCCCC1 (stereo not given),?,12µM*,6%,2%,-8,15
C[C@@]12C(=O)N(CC3CC3)CC(=O)N1[C@H](/C=C/c1ccccc1)[C@@H]1C(=O)N(c3ccccc3)C(=O)[C@@H]12,-11%,50%,2%,19%,1,1
O=C(Nc1ccc2c(c1)OCCO2)c1cnc2n(c1=O)CCS2,65%,148%,-2%,-30%,30*,18
Cc1cc(Br)ccc1NC(=O)CN(C)C(=O)Cn1c(=O)cnc2ccccc21,-17%,-9%,nt,-11%,-3,-2
SMILES,Pf growth 48h,Pf growth 96h,FBPA Giardia inh,NS1 function inh,Cycloheximide cs,Shiga inhibitor
Cn1c(=O)[nH]c(=O)c2c1nc(N1CCN(CCO)CC1)n2Cc1ccccc1,-2%,?,2%,23%,-2,-10
CCC(C)(C)n1nnnc1C(C(C)C)N(CCCO)Cc1cc2cc(C)ccc2[nH]c1=O (stereo not given),?,13µM*,1%,-7%,-3,-7
COC(=O)Cn1ccc2cc(S(=O)(=O)N3CCCCC3)ccc21,17%,5.9µM*,nt,3%,-1,13
C=CCNc1nc(C(=O)OCC(=O)NCc2cccc(Cl)c2)cs1,-1%,-2%,nt,nt,nt,nt
CCOC(=O)Cn1c(=N)n(CCOc2ccc(OC)cc2)c2ccccc21,8%,nt,-2%,3%,-2,-8
Cc1c(C(=O)Nc2nc3ccccc3[nH]2)oc2ccccc12,-31%,-70%,9%,-12%,47*,100*
Cc1ccc(C2=NN(C(=O)c3ccccc3F)C(c3ccccc3F)C2)cc1 (stereo not given),4.1µM*,-42%,14%,6%,3,-2
CCOC(=O)C1=C(C)Nc2nnnn2C1c1ccc(OC)c(Br)c1 (stereo not given),?,12µM*,-23%,-9%,-4,-9
COc1cc(C2c3[nH]c4ccccc4c3C[C@@H]3C(=O)N(Cc4ccco4)CC(=O)N23)cc(OC)c1OC (stereo not given in full),2.3µM*,3.7µM*,-1%,9%,-5,-2
COc1ccc(OC)c(C2=NO[C@@](CC(=O)O)(C(=O)Nc3ccc4c(c3)OCCO4)C2)c1,12%,20%,-9%,-1%,65*,77*
O=C(Cc1ccc(S(=O)(=O)N2CCOCC2)s1)Nc1ccccc1Br,2.3µM*,3.7µM*,-3%,5%,-2,2
CN[C@@H](c1ccncc1)[C@@H](NC)c1ccncc1,nt,nt,nt,0%,nt,nt
COc1cc(C)c(NC(=S)Nc2ccc(Cl)c(Cl)c2)cc1OC,?,?,-3%,-33%,8,9
Cc1ccsc1-c1nc(CN(C)C(C2CC2)C2CC2)c(C)o1,?,?,-1%,-2%,-3,-6
Cn1ccc(NS(=O)(=O)c2cc(Br)ccc2Br)n1,-2%,5%,nt,nt,nt,nt
O=C(CSc1nnc(-c2ccc3c(c2)OCCO3)o1)N1CCCC1,71%,-10%,-8%,-51%,44*,43
Cc1ccc(S(=O)(=O)N2CCCC2=O)c(C)c1N(C)S(C)(=O)=O,1%,8.3µM*,13%,1%,2,-11
O=C(CCNS(=O)(=O)c1ccc(Br)s1)NCc1ccc2c(c1)OCO2,3%,8%,2%,nt,12,-6
CCC(SC1=Nc2ccccc2C2=NC(CC(C)C)C(=O)N12)C(=O)Nc1ccc2c(c1)OCO2 (stereo not given),?,6%,?,11%,23*,40*
C[C@]12CC[C@H](O)CC1=CC[C@H]1[C@@H]2CC[C@@]2(C)C(N(CCO)CCO)CC[C@@H]12 (stereo not given in full),nt,nt,nt,-8%,nt,nt
O=C(NCCCc1ccccc1)[C@@H]1Cc2ccccc2CN1,7%,10%,-11%,-2%,-1,-6
O=C(/C=C/Nc1ccc(Oc2ccccc2Cl)cc1)c1ccco1,?,-27%,-5%,-2%,37*,117*
CCCn1cnc2c(SCC(=O)O)nc(N)nc21,nt,nt,nt,-3%,nt,nt
CC(=O)NC(O)C(=O)c1ccccc1 (stereo not given),10%,-1%,2%,7%,-3,38
